Experimental data from PubChem BioAssay.
Records with an inconclusive call do not appear. Activity calls are given as the source filed them.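 The calls were made as follows, unless noted: active = inhibition above 50%, about 3 SD of the validation set; inactive = the rest.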

Key:
[1] = yeast TOR pathway RPL19A-GFP modulators, primary screen, cell-based, S. cerevisiae, multiplex flow cytometry (AID 1862; in the data active = percent of DMSO control GFP below about 86%;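 also: lower values mimic rapamycin by blocking the RPL19A rise seen in DMSO cells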); details: S. cerevisiae RPL19A-GFP strain, flow cytometry fluorescence, 3 h; at 10 µM; stronger effect = lower value
[2] = modulators of MEP2-GFP levels in yeast, primary screen, S. cerevisiae, multiplex flow cytometry (AID 1867;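 active = GFP response, as percent of the DMSO control, above the screen-wide mean plus 3 SD, about 139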;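 also: median GFP channel fluorescence of barcode-gated MEP2-GFP cells measured by flow cytometry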); details: S. cerevisiae MEP2-GFP strain, 3 h, at 10 µM, stronger effect = higher value, 100% means same as DMSO wells
[3] = modulators of CIT2-GFP expression in yeast, primary screen, S. cerevisiae, GFP fusion, multiplex flow cytometry (AID 1870;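 active = percent response above a set limit, the screen-wide mean plus 3 SD, cut at about 130% in these data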;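 also: barcoded CIT2-GFP strain pooled with four other GFP strains with rapamycin as positive control; median GFP fluorescence per well over plate mean of DMSO wells so 100% = DMSO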); details: 3 h, at 10 µM, stronger effect = higher value
[4] = modulators of LAP4-GFP expression in yeast, primary screen, S. cerevisiae, multiplex flow cytometry (AID 1873;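 active = GFP signal, as percent of the solvent control, above the screen mean plus 3 SD, about 149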); details: 3 h, at 10 µM, stronger effect = higher value
[5] = modulators of AGP1-GFP expression in yeast TOR pathway, primary screen, cell-based, multiplex flow cytometry, S. cerevisiae (AID 1887;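 active = GFP signal above the screen-wide mean plus 3 SD, that is over about 124.5% of the solvent control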;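 also: AGP1-GFP fusion strain of S. cerevisiae within a five-strain barcoded multiplex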); details: 3 h, at 10 µM, stronger effect = higher value
[6] = RPL19A-GFP modulators, yeast TOR pathway, confirmation, cell-based, S. cerevisiae, flow cytometry, cherry picks, mother/daughter gates (AID 2270;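 active = GFP response below 50% of the DMSO control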); details: S. cerevisiae RPL19A-GFP strain, 3 h, at 10 µM, stronger effect = lower value, 100 = same GFP as DMSO wells
[7] = LAP4-GFP expression modulators in yeast, confirmation, cell-based, cherry picks, flow cytometry, mother/daughter gates (AID 2271;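 active = GFP response above 150% of the DMSO control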;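 also: ratio of sample to DMSO plate mean so 100% equals DMSO level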); details: S. cerevisiae LAP4-GFP strain, 3 h, at 10 µM, stronger effect = higher value, 100 means same as DMSO control
[8] = modulators of MEP2-GFP levels in yeast, confirmation, S. cerevisiae, flow cytometry GFP, cherry picks (AID 2272;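 active = GFP response above 150% of the DMSO control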;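 also: ratio of well signal to plate DMSO mean so 100% equals DMSO level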); details: S. cerevisiae MEP2-GFP strain, 3 h, at 10 µM, stronger effect = higher value
[9] = modulators of CIT2-GFP expression in yeast, confirmation, S. cerevisiae, GFP fusion, cherry picks, mother/daughter gates (AID 2274;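 active = GFP response above 150% of the DMSO level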); details: S. cerevisiae CIT2-GFP strain, flow cytometry, 3 h, at 10 µM, stronger effect = higher value
[10] = inhibitors of CD8+ T cell-vesicle binding, pilot screen, LFA-1/ICAM-1 modulator project, MLPCN validation set, flow cytometry (AID 2523;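 active = response below a set limit, under 55% cells CD8-positive and vesicle-bound, and CD8 cells' 90th-percentile brightness under 279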;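 as to vesicle binding response: mean PE anti-B7-1 fluorescence of CD8+ cells relative to row control; 100% = QL9-loaded vesicles with DMSO vehicle in the same plate row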); details: 2C mouse CD8+ T cells, at 7 µM, stronger effect = lower value; double positive events: measured here: CD8+/vesicle+ event percentage
[11] = target: Integrin beta-1 (Homo sapiens) + Integrin alpha-4 (Homo sapiens) (UniProt P13612+P05556); assay: inhibition of HUTS-21 binding to VLA-4, pilot screen, VLA-4 allosteric modulator project, U937 cells, HUTS-21 mAb, flow cytometry, validation set (AID 2674); details: HUTS-21 LIBS mAb binding, at 6.7 µM, stronger effect = higher value, binding induced by LDV ligand;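 also: antibody binding induced by the VLA-4 ligand LDV present at three times its Kd; 0% = LDV ligand with antibody and no compound and 100% = antibody without LDV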
Sequence of Integrin beta-1 (Homo sapiens) + Integrin alpha-4 (Homo sapiens) (P05556 whole entry, looked up): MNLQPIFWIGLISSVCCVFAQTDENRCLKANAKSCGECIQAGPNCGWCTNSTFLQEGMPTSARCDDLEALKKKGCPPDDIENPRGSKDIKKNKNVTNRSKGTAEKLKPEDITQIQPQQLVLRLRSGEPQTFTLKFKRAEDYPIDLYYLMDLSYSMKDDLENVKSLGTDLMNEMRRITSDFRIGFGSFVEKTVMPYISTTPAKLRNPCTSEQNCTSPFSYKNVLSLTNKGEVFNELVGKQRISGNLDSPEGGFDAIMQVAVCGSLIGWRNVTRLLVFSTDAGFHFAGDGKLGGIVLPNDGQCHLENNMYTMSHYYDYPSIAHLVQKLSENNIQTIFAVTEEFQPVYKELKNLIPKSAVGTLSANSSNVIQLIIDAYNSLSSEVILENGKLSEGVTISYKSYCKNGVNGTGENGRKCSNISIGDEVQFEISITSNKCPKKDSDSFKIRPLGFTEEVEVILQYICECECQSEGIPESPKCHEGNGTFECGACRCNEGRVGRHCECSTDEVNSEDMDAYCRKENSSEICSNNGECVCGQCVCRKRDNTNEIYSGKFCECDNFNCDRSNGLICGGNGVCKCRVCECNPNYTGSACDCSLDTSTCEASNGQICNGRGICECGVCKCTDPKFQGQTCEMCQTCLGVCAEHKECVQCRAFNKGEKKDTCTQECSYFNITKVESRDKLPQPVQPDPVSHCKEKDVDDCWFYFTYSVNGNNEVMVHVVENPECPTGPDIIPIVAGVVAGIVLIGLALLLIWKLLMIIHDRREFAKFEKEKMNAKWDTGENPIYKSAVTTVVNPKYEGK
Sequence of Integrin beta-1 (Homo sapiens) + Integrin alpha-4 (Homo sapiens) (P13612 whole entry, looked up): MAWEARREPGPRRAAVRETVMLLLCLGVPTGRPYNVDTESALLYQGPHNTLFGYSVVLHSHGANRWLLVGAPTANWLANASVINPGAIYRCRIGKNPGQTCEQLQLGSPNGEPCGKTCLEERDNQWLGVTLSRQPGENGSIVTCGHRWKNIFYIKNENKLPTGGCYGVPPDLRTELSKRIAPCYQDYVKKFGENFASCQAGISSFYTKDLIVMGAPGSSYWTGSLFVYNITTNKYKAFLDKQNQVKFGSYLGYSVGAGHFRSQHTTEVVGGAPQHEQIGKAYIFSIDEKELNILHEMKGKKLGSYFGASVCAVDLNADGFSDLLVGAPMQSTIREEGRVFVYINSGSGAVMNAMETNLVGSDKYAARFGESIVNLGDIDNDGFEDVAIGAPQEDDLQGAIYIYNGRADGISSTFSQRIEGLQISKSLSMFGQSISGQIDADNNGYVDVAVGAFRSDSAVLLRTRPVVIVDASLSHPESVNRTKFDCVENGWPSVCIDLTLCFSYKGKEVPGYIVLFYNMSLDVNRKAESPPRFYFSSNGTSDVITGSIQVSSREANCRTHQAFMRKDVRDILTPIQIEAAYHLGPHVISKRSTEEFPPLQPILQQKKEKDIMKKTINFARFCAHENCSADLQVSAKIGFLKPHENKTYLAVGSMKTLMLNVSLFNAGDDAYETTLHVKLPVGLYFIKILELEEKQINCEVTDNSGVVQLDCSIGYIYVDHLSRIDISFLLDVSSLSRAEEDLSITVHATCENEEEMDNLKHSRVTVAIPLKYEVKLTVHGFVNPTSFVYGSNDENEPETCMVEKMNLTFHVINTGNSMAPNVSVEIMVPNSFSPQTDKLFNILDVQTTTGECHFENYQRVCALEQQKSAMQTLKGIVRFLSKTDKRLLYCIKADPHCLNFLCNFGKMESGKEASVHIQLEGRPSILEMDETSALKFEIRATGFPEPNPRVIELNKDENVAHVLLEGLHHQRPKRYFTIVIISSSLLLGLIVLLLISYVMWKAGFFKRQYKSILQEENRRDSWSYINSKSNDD

[12] = superoxide lowering in aged yeast cells, pilot screen, validation compound set (AID 2706;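 active = superoxide response below 65% of plate, a cut near 3 SD across the whole screen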;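 also: yeast exposed to compound for one week at 30 degrees C before staining; 100% = mean of all compound wells on the same plate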); details: S. cerevisiae aging, superoxide DHE fluorescence; at 10 µM; stronger effect = lower value
[13] = target: Beta-adrenergic receptor kinase 1 (Homo sapiens) (UniProt P25098); assay: GRK2 binders displacing RNA aptamer, biochemical, validation, human GRK2, bead flow cytometry (AID 488806;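 active = aptamer binding inhibition above 30%, about 3 SD of noise from non-fluorescent compounds; inactive = inhibition at or below 30%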); details: bead-bound GRK2, FAM-aptamer displacement, at 10 µM, stronger effect = higher value
Sequence of Beta-adrenergic receptor kinase 1 (Homo sapiens) (P25098 whole entry, looked up): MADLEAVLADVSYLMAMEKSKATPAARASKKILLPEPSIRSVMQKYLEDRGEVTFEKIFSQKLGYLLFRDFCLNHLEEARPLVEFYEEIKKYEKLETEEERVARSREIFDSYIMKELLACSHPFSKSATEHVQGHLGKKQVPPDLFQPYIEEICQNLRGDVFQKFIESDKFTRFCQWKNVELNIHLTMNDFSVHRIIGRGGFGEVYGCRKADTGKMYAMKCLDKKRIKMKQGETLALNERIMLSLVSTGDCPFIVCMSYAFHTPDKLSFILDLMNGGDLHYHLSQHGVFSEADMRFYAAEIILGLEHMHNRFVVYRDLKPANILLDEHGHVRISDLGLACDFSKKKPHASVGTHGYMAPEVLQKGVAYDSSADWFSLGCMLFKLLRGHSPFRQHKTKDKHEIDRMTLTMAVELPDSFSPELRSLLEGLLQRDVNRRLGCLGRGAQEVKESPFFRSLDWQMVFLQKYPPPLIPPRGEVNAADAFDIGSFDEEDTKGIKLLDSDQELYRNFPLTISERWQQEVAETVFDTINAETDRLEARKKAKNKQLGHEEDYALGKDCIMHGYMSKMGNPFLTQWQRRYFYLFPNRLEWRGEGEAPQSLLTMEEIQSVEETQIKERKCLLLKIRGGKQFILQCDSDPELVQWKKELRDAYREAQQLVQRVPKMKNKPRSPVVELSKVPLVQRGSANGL

[14] = target: Beta-2 adrenergic receptor (Homo sapiens) (UniProt P07550); assay: beta2AR agonists driving receptor internalization, pilot screen, cell-based, FAP fluorogen, flow cytometry, validation set (AID 504459;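 active = percent response above 42, roughly 3 SD of non-fluorescent test compounds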;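 also: agonist-driven loss of surface beta2AR via internalization measured by FAP dye flow cytometry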); details: Am2.2-beta2AR cells, FAP surface receptor flow cytometry; at 10 µM; stronger effect = higher value
Sequence of Beta-2 adrenergic receptor (Homo sapiens) (P07550 whole entry, looked up): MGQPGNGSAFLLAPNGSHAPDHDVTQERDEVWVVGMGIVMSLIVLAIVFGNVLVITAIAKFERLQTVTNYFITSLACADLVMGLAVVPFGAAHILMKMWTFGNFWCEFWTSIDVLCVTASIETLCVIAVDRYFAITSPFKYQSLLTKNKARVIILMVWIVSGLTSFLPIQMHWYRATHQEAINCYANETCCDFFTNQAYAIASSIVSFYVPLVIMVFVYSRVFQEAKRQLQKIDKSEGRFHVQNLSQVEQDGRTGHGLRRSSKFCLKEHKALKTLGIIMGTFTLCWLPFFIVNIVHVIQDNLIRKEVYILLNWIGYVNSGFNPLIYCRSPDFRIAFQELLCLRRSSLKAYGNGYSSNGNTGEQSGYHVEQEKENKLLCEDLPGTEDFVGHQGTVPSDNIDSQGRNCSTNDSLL

[15] = target: AP-2 complex subunit beta (Homo sapiens) (UniProt P63010); assay: inhibitors of arrestin peptide binding to AP2, pilot screen, biochemical, validation set, GST-AP2 beads, flow cytometry (AID 504541;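 active = inhibition above 54%, about 3 SD of non-fluorescent compounds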;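 also: AP2 carries R879A mutation and is captured from E. coli lysate; bead-bound FITC arrestin peptide fluorescence measuring arrestin peptide binding to AP2; 0% = DMSO wells and 100% = excess unlabeled arrestin peptide control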); details: FITC arrestin peptide, at 10 µM, stronger effect = higher value, AP2 beta2 appendage fragment, R879A mutant
Sequence of AP-2 complex subunit beta (Homo sapiens) (P63010 whole entry, looked up, the tested form may be a part, one chain of several): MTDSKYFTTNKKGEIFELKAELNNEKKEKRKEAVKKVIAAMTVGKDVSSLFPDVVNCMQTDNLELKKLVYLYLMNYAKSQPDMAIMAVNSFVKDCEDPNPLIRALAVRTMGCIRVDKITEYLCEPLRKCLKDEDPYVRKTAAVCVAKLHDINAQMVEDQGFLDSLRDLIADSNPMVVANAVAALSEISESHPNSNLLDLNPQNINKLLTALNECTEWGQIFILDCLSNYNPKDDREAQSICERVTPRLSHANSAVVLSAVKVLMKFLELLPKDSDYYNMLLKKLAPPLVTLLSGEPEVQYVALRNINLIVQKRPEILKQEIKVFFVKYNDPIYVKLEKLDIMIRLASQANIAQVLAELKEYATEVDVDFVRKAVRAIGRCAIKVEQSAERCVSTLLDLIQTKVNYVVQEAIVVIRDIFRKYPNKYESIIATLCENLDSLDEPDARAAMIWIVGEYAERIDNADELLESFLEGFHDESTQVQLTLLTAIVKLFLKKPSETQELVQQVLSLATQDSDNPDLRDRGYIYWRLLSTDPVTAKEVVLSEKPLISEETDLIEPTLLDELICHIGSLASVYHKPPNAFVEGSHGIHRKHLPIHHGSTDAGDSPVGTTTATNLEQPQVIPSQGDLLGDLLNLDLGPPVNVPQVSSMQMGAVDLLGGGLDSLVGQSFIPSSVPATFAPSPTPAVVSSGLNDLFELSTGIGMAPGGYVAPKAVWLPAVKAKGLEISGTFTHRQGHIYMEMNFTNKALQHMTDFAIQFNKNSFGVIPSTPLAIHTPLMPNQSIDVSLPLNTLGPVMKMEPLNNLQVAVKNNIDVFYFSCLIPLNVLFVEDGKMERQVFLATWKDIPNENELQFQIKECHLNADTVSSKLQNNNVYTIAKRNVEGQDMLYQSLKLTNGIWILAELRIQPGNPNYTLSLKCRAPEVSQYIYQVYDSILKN

[16] = yeast V-ATPase proton transport modulators, S. cerevisiae, pHLuorin, HTS validation (AID 504600; in the data active = response above about 15%;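 also: plate controls were DMSO for no effect and reference compound for full effect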); details: S. cerevisiae pHLuorin cytosolic pH, at 10 µM, stronger effect = higher value
[17] = system: anti-desmoglein-3 scFv antibody binding to human DSG3; assay: inhibitors of anti-DSG3 scFv binding to DSG3, pilot screen, biochemical, validation compound set, bead-based, flow cytometry (AID 588368;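 active = binding below the plate cutoff, the plate median minus 3 SD, with a reading above zero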;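 also: signal is the median channel fluorescence of bead-bound GFP antibody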); details: Protein G beads, DSG3-Fc, scFv-GFP binding, at 10 µM, stronger effect = lower value
[18] = inhibitors of fungal efflux pumps CDR1, CDR2, MDR1, pilot screen, validation compound set, multiplex, phenotypic (AID 588506;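 active = efflux inhibition above 0.42, the validation set average plus 4 SD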;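 also: Nile Red retained in cells so higher fluorescence means more efflux inhibition; 0 = negative control wells and 1 = enniatin B 25 µM full block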); details: S. cerevisiae pump-expressing triplex, Nile Red efflux flow cytometry; at 10 µM; stronger effect = higher value; the pumps come from Candida albicans
[19] = target: ATP-binding cassette sub-family B member 6 (Homo sapiens) (UniProt Q9NP58); assay: ABCB6 transporter inhibitors, pilot screen, K562-ABCB6 cells, flow cytometry, validation set (AID 588550;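 active = inhibition above the screen-wide mean plus 3 SD, about 51%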;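 also: 0% = DMSO wells and 100% = benzethonium chloride 70 µM positive control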); details: K562-ABCB6 porphyrin accumulation, 1 h, at 10 µM, stronger effect = higher value
Sequence of ATP-binding cassette sub-family B member 6 (Homo sapiens) (Q9NP58 whole entry, looked up): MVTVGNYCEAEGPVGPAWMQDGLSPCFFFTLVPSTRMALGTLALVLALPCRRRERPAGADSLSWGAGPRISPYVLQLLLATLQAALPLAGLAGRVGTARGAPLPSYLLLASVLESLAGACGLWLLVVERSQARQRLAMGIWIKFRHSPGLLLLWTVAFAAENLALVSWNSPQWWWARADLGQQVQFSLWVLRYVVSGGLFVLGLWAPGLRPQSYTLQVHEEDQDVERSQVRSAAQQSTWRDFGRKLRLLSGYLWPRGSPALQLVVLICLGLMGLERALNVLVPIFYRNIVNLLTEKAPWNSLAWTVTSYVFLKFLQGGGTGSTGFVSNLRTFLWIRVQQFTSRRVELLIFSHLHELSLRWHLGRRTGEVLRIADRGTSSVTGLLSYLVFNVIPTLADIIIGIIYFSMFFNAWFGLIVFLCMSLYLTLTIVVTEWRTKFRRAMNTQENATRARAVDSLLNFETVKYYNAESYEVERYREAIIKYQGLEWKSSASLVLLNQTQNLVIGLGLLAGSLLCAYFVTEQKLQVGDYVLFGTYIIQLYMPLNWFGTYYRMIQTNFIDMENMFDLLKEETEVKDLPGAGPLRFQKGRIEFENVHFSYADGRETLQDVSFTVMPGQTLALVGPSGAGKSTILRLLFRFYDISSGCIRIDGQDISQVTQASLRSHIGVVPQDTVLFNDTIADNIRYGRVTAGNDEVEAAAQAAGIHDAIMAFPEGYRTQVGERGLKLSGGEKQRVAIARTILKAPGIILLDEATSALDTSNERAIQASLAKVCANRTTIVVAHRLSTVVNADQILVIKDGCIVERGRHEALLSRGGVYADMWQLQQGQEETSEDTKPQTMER

[20] = promoters of myeloid differentiation in arrested cells, primary screen, cell-based, GFP/MAC1 double positive, flow cytometry, validation set (AID 588685;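 active = differentiation response of at least 50%, scaled between solvent and reference control, from cells with both markers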;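 also: compound exposure lasts four days before antibody staining and flow analysis; 0% = DMSO wells and 100% = 5 µM fulvestrant positive control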); details: ER-HoxA9 marrow cells, stronger effect = higher value, normalized: vehicle 0, fulvestrant 100
[21] = measured here: daughter cell gate
[22] = measured here: mother cell gate
[23] = measured here: daughter cell gate response
[24] = measured here: mother cell gate response

For O=C(O)Cc1ccc(-c2ccccc2)cc1, the percent of DMSO control GFP [1] was 89.4% (inactive), the GFP response vs DMSO [2] was 96.3% (inactive) and the percent response of DMSO control [3] was 65.4% (inactive). For the same molecule, the GFP response vs DMSO [4] was 196% (active), the GFP response, % of DMSO [5] was 76.9% (inactive) and the GFP response vs DMSO [6] was 96.5% (inactive). For the same molecule, the GFP response vs DMSO [6, 21] was 93.3%, the GFP response vs DMSO [6, 22] was 95.9% and the GFP response relative to DMSO [7] was 115% (inactive). The GFP response relative to DMSO [7, 23] was 116%, the GFP response relative to DMSO [7, 24] was 114% and the GFP response vs DMSO [8] was 102% (inactive). For the same molecule, the GFP response, % of DMSO [9] was 102% (inactive), the GFP response, % of DMSO [9, 21] was 91.5% and the GFP response, % of DMSO [9, 22] was 103%. For the same molecule, the double positive events [10] was 65.8%, the vesicle binding response [10] was 5570% (inactive) and the inhibition [11] was 2.3% (inactive). The superoxide response (% of plate) [12] was 118% (inactive), the aptamer binding inhibition [13] was 3% (inactive) and the response [14] was 2.38% (inactive). For the same molecule, the inhibition [15] was 22.4% (inactive), the response [16] was -1.1% (inactive) and the binding (% of control) [17] was 99.5% (inactive). The efflux inhibition (fraction of control) [18] was -0.42 (inactive), the inhibition [19] was 8% (inactive) and the differentiation response [20] was -24.8% (inactive).
In the case of OC(CCN1CCCCC1)(c1ccccc1)c1ccccc1, the percent of DMSO control GFP [1] was 92.8% (inactive), the GFP response vs DMSO [2] was 126% (inactive) and the percent response of DMSO control [3] was 128% (active). The GFP response vs DMSO [4] was 86.9% (inactive), the GFP response, % of DMSO [5] was 91.9% (inactive) and the GFP response vs DMSO [6] was 100% (inactive). For the same molecule, the GFP response vs DMSO [6, 21] was 99%, the GFP response vs DMSO [6, 22] was 102% and the GFP response relative to DMSO [7] was 95% (inactive). For the same molecule, the GFP response relative to DMSO [7, 23] was 97.2%, the GFP response relative to DMSO [7, 24] was 95.2% and the GFP response vs DMSO [8] was 100% (inactive). The GFP response, % of DMSO [9] was 96.5% (inactive), the GFP response, % of DMSO [9, 21] was 96.5% and the GFP response, % of DMSO [9, 22] was 85.8%. For the same molecule, the double positive events [10] was 62.7%, the vesicle binding response [10] was 152% (inactive) and the inhibition [11] was 12.3% (inactive). The superoxide response (% of plate) [12] was 107% (inactive), the aptamer binding inhibition [13] was 2% (inactive) and the response [14] was 1.89% (inactive). The inhibition [15] was 2.98% (inactive), the response [16] was 5.35% (inactive) and the binding (% of control) [17] was 103% (inactive). For the same molecule, the efflux inhibition (fraction of control) [18] was -0.24 (inactive), the inhibition [19] was 8% (inactive) and the differentiation response [20] was -4.91% (inactive).
In the case of CC(=O)OCC(=O)[C@@]1(O)CC[C@H]2[C@@H]3CCC4=CC(=O)CC[C@]4(C)[C@H]3[C@@H](O)C[C@@]21C, the percent of DMSO control GFP [1] was 101% (inactive), the GFP response vs DMSO [2] was 104% (inactive) and the percent response of DMSO control [3] was 96.6% (inactive). The GFP response vs DMSO [4] was 97.3% (inactive), the GFP response, % of DMSO [5] was 103% (inactive) and the GFP response vs DMSO [6] was 95.8% (inactive). For the same molecule, the GFP response vs DMSO [6, 21] was 97.1%, the GFP response vs DMSO [6, 22] was 97.7% and the GFP response relative to DMSO [7] was 96.7% (inactive). For the same molecule, the GFP response relative to DMSO [7, 23] was 99.2%, the GFP response relative to DMSO [7, 24] was 95.1% and the GFP response vs DMSO [8] was 100% (inactive). The GFP response, % of DMSO [9] was 99.7% (inactive), the GFP response, % of DMSO [9, 21] was 101% and the GFP response, % of DMSO [9, 22] was 98.5%. The double positive events [10] was 62.5%, the vesicle binding response [10] was 4910% (inactive) and the inhibition [11] was -4.6% (inactive). The superoxide response (% of plate) [12] was 101% (inactive), the aptamer binding inhibition [13] was -1% (inactive) and the response [14] was 6.11% (inactive). The inhibition [15] was -11.1% (inactive), the response [16] was 2.08% (inactive) and the binding (% of control) [17] was 98.4% (inactive). The efflux inhibition (fraction of control) [18] was -0.26 (inactive), the inhibition [19] was -2% (inactive) and the differentiation response [20] was -1.71% (inactive).
